Assay results published in ChEMBL document CHEMBL1961873, “Compounds: GSK PKIS; Assays: Nanosyn kinase panel” (2012).

Assays:
[1] = target: T1, Tyrosine-protein kinase ITK/TSK (Homo sapiens) (UniProt Q08881); conditions: at 1 µM;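 note: values are mean percent inhibition of ITK from the GSK PKIS screen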
T1 sequence (whole entry): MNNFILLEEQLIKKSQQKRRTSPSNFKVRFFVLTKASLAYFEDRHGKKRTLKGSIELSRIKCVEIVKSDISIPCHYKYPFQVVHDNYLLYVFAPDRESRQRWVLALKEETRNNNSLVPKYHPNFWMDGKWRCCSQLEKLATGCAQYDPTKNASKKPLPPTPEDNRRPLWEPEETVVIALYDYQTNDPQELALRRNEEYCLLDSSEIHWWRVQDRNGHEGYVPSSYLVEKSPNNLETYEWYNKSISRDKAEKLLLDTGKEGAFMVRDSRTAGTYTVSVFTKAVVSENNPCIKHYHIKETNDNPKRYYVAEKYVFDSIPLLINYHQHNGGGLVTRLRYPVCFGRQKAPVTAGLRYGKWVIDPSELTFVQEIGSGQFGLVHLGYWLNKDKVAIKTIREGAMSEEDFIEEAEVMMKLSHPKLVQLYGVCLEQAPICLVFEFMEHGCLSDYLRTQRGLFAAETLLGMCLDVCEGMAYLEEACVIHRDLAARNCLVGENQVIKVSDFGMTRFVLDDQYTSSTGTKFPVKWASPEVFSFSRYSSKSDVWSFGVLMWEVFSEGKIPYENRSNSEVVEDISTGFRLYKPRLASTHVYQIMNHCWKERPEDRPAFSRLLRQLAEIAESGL

[2] = target: Tyrosine-protein kinase JAK1 (Homo sapiens) (UniProt P23458); conditions: at 0.1 µM
[3] = target: Tyrosine-protein kinase JAK1 (Homo sapiens) (UniProt P23458); conditions: at 1 µM
[4] = target: Tyrosine-protein kinase JAK2 (Homo sapiens) (UniProt O60674); conditions: at 0.1 µM
[5] = target: Tyrosine-protein kinase JAK2 (Homo sapiens) (UniProt O60674); conditions: at 1 µM
[6] = target: T2, Tyrosine-protein kinase JAK3 (Homo sapiens) (UniProt P52333); conditions: at 0.1 µM
T2 sequence (whole entry): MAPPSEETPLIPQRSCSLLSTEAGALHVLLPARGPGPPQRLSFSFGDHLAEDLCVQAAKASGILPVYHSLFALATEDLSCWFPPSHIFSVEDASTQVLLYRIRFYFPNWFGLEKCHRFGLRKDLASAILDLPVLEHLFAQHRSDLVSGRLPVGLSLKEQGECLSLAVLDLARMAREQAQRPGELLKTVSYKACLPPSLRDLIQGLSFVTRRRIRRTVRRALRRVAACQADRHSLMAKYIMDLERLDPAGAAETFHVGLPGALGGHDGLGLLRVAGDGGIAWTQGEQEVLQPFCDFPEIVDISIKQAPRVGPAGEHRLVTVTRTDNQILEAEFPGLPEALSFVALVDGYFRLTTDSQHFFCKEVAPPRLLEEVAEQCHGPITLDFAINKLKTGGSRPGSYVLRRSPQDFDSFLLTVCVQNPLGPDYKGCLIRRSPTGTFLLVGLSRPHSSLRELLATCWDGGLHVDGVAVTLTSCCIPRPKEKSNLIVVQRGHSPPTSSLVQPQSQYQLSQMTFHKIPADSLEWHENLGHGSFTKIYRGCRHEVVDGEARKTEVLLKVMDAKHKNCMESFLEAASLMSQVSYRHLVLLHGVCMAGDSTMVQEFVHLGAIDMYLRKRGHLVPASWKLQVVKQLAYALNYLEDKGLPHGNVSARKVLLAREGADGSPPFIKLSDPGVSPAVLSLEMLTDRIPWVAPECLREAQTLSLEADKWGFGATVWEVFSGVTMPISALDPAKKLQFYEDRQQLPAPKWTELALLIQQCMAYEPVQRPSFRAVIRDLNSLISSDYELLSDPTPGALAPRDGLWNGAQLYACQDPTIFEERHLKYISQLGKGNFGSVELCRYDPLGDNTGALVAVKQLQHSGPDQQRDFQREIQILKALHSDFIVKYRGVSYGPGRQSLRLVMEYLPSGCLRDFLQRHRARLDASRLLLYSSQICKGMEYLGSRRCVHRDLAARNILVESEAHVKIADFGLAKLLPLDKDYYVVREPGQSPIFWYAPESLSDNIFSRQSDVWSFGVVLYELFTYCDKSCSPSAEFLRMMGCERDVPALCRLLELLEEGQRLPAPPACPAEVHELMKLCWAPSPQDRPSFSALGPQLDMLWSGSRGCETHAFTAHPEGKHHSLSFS

[7] = target: T2, Tyrosine-protein kinase JAK3 (Homo sapiens); conditions: at 1 µM
[8] = target: Vascular endothelial growth factor receptor 2 (Homo sapiens) (UniProt P35968); conditions: at 0.1 µM
[9] = target: Vascular endothelial growth factor receptor 2 (Homo sapiens) (UniProt P35968); conditions: at 1 µM
[10] = target: Mast/stem cell growth factor receptor Kit (Homo sapiens) (UniProt P10721); conditions: at 0.1 µM
[11] = target: Mast/stem cell growth factor receptor Kit (Homo sapiens) (UniProt P10721); conditions: at 1 µM
[12] = tested on: Mast/stem cell growth factor receptor Kit (Homo sapiens), P10721 [D816V]; conditions: at 0.1 µM
[13] = tested on: Mast/stem cell growth factor receptor Kit (Homo sapiens), P10721 [D816V]; conditions: at 1 µM
[14] = tested on: Mast/stem cell growth factor receptor Kit (Homo sapiens), P10721 [T670I]; conditions: at 0.1 µM
[15] = tested on: Mast/stem cell growth factor receptor Kit (Homo sapiens), P10721 [T670I]; conditions: at 1 µM
[16] = tested on: Mast/stem cell growth factor receptor Kit (Homo sapiens), P10721 [V560G]; conditions: at 0.1 µM
[17] = tested on: Mast/stem cell growth factor receptor Kit (Homo sapiens), P10721 [V560G]; conditions: at 1 µM
[18] = target: Tyrosine-protein kinase Lck (Homo sapiens) (UniProt P06239); conditions: at 0.1 µM
[19] = target: Tyrosine-protein kinase Lck (Homo sapiens) (UniProt P06239); conditions: at 1 µM
[20] = target: Leukocyte tyrosine kinase receptor (Homo sapiens) (UniProt P29376); conditions: at 0.1 µM
Leukocyte tyrosine kinase receptor (Homo sapiens), sequence (P29376 whole entry): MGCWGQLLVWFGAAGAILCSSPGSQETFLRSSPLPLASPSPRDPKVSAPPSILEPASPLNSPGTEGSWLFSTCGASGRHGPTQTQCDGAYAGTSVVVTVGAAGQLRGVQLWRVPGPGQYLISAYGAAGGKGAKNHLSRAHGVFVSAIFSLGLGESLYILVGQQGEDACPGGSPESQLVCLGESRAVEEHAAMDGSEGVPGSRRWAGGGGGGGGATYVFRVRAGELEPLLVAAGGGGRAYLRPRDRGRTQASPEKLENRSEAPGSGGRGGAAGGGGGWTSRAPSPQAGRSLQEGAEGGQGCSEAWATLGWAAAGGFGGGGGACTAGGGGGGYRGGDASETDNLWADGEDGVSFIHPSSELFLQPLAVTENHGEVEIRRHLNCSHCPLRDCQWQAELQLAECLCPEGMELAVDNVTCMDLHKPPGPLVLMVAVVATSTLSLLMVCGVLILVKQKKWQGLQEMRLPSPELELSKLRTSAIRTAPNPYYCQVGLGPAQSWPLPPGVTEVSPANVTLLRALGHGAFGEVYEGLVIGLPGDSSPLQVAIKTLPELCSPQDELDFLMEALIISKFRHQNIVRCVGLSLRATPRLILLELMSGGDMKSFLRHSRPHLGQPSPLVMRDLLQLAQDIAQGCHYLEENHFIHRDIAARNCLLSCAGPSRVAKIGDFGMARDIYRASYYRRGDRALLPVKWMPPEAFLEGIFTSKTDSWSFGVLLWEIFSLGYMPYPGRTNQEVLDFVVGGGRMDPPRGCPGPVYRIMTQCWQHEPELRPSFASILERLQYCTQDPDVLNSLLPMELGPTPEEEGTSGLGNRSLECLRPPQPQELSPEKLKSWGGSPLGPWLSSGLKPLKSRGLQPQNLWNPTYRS

Tyrosine-protein kinase Lck (Homo sapiens), sequence (P06239 2-509 limits assumed): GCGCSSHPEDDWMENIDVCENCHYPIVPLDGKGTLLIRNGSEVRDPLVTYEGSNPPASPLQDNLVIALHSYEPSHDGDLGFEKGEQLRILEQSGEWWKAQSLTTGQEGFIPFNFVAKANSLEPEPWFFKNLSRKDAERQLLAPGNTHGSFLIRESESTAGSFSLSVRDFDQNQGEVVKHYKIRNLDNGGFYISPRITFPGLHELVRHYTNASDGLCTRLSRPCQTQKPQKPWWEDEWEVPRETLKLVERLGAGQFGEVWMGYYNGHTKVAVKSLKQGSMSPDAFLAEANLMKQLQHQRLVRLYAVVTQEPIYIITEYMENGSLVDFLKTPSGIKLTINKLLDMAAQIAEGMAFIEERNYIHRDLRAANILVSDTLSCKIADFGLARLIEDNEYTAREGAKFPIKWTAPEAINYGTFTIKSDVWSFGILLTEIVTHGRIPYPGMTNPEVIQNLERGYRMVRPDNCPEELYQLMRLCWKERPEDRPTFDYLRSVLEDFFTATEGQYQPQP
Mast/stem cell growth factor receptor Kit (Homo sapiens), P10721 [D816V], sequence (P10721 whole entry D816V): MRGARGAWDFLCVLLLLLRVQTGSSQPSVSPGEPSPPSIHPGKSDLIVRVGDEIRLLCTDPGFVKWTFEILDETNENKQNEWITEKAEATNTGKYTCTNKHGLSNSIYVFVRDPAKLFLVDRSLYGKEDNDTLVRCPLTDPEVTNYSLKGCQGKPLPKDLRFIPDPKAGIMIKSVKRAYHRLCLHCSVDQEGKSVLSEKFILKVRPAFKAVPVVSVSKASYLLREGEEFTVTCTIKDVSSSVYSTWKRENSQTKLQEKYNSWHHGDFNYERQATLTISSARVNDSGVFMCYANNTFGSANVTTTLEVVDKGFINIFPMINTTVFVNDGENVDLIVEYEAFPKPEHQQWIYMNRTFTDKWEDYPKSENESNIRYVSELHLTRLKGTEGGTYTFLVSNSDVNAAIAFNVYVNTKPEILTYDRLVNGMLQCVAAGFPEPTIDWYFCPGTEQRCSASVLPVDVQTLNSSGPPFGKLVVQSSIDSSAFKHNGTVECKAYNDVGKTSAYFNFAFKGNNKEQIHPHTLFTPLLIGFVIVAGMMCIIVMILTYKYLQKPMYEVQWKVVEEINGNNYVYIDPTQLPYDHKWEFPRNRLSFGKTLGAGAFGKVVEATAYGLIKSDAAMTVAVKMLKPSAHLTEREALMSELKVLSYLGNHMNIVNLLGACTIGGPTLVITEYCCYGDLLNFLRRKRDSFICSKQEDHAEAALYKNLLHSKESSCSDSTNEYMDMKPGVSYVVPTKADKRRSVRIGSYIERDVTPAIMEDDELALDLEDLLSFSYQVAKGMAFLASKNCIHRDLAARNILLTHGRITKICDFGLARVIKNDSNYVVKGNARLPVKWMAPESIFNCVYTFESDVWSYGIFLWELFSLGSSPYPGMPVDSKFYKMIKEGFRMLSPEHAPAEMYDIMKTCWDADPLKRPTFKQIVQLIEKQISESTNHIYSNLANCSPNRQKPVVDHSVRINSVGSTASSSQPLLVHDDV
Tyrosine-protein kinase JAK1 (Homo sapiens), sequence (P23458 whole entry): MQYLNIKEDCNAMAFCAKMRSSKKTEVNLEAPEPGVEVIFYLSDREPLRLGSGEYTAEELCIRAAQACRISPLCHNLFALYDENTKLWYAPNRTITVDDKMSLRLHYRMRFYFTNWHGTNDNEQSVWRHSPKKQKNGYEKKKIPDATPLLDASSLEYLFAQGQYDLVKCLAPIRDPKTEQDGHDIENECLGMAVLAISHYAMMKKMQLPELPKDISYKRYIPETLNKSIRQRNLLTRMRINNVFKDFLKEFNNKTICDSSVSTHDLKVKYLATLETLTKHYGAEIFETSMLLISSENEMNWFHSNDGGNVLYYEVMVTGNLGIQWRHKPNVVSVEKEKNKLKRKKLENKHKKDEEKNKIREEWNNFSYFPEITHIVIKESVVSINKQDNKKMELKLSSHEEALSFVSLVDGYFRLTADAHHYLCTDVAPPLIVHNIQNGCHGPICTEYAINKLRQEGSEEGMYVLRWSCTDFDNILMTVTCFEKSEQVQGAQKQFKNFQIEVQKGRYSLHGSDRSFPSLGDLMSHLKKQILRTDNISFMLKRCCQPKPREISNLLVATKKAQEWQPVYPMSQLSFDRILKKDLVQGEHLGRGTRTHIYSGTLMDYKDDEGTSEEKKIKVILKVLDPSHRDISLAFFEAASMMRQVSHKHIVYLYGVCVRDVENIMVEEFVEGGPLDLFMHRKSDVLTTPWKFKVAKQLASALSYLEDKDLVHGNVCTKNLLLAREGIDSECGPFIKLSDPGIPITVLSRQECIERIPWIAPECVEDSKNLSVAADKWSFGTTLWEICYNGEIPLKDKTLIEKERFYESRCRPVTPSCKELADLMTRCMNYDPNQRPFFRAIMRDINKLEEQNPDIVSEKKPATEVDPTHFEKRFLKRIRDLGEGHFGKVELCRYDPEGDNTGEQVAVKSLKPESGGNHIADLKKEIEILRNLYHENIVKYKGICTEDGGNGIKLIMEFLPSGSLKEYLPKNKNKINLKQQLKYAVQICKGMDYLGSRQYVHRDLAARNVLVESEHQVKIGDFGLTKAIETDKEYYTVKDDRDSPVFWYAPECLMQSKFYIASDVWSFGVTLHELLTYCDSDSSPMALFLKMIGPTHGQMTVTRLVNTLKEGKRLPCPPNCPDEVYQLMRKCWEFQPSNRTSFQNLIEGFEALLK
Mast/stem cell growth factor receptor Kit (Homo sapiens), P10721 [V560G], sequence (P10721 whole entry V560G): as the sequence (P10721 whole entry D816V) above, with V560G, V816D counted along it
Tyrosine-protein kinase JAK2 (Homo sapiens), sequence (O60674 whole entry): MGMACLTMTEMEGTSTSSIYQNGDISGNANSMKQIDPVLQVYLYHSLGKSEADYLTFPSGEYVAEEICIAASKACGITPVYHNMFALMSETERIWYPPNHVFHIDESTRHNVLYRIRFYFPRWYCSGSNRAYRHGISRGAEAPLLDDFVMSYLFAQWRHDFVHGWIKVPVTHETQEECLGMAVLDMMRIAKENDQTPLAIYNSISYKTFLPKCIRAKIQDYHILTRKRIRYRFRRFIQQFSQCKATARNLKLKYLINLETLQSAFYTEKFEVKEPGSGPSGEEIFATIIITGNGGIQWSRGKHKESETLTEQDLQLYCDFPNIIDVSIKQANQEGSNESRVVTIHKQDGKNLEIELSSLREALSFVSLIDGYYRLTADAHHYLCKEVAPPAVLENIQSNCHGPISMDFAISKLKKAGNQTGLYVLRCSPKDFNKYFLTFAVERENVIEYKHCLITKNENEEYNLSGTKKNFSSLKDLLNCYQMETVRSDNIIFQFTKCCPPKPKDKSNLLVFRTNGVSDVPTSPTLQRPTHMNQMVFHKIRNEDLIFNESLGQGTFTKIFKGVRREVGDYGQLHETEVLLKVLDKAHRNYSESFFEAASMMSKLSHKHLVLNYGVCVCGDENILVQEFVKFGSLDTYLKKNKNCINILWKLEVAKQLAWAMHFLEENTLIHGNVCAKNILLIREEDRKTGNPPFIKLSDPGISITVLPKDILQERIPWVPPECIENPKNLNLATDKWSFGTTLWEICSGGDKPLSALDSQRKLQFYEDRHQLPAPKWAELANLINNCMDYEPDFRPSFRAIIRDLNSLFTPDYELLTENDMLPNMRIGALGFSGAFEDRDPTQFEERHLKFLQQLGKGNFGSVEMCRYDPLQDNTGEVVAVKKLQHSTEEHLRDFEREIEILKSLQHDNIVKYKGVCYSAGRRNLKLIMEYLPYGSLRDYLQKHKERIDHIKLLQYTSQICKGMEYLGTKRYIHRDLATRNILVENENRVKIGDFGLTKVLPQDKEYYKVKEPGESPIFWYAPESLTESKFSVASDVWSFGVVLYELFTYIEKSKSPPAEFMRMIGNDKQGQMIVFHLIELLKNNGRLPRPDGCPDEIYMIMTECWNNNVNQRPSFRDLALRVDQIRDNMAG
Mast/stem cell growth factor receptor Kit (Homo sapiens), sequence (P10721 whole entry): as the sequence (P10721 whole entry D816V) above, with V816D counted along it
Mast/stem cell growth factor receptor Kit (Homo sapiens), P10721 [T670I], sequence (P10721 whole entry T670I): as the sequence (P10721 whole entry D816V) above, with T670I, V816D counted along it

Row | Compound | inhibition [1] | inhibition [2] | inhibition [3] | inhibition [4] | inhibition [5] | inhibition [6] | inhibition [7] | inhibition [8] | inhibition [9] | inhibition [10] | inhibition [11] | inhibition [12] | inhibition [13] | inhibition [14] | inhibition [15] | inhibition [16] | inhibition [17] | inhibition [18] | inhibition [19] | inhibition [20]
1 | COc1cccc(COc2cc(-n3cnc4ccccc43)sc2C(N)=O)c1 | 0.54% | -1.14% | 0.01% | -1.09% | -2.1% | -1.45% | -1.13% | -3.84% | 3.07% | 0.16% | -3.97% | -0.07% | -0.97% | -0.12% | -0.76% | -2.2% | -2.16% | 0.12% | -0.7% | 0.36%
2 | NC(=O)c1sc(-n2cnc3cc(C(F)(F)F)ccc32)cc1OCc1ccccc1Br | 1.42% | 5.27% | 5.31% | 0.93% | -0.32% | -1.17% | 0.71% | 1.59% | 4.43% | -1.21% | 1.77% | -1.89% | -0.03% | 0.92% | 0.92% | 0.44% | -1.3% | 1.84% | 4.62% | 1.94%
3 | Fc1ccc(-c2ncn(C3CCNCC3)c2-c2ccnc(Oc3ccccc3)n2)cc1 | -3.42% | 1.24% | -0.07% | -0.28% | -0.02% | -6.39% | -5.72% | 4.3% | 6.72% | 0.89% | 1.46% | 0.53% | 4.38% | 0.68% | 2.08% | 3.13% | 1.77% | -2.11% | -2.53% | 0.54%
4 | CCn1c(-c2nonc2N)nc2c(C#CC(C)(C)O)ncc(OCC3CCNCC3)c21 | -1.96% | 4.7% | 12.5% | 0.61% | 1.31% | -4.99% | -3.39% | 34.8% | 71.2% | 4.46% | 8.48% | 3.82% | 5.6% | 1.76% | 4.21% | 3.17% | 3.26% | -3.71% | -1.12% | 2.4%
5 | CCn1c(-c2nonc2N)nc2c(C#CC(C)(C)O)nc(O[C@@H](CN)c3ccccc3)cc21 | 0.91% | -1.37% | 4.4% | -0.3% | 0.78% | 0.59% | 3.54% | 86.8% | 75.4% | -1.5% | 2.69% | 0.72% | 34.2% | -0.51% | 10.4% | 3.42% | 3.54% | 0.41% | 4.58% | 35.4%
6 | NS(=O)(=O)c1ccc(-c2ccc3c(NC(=O)C4CC4)n[nH]c3c2)cc1 | 6.67% | 1.47% | -1.13% | 1.06% | 2.65% | -0.06% | 2.45% | 3.61% | 8.35% | 3.61% | 1.91% | 3.57% | 0.9% | 4.28% | 4.13% | 2.1% | -1.99% | 2.8% | 4.43% | 1.17%
7 | COc1cc2c(cc1Nc1nc(Nc3ccsc3C(N)=O)c3cc[nH]c3n1)N(C(=O)CN(C)C)CCC2 | 0.88% | 3.36% | 1.85% | 3.45% | -0.28% | -2.19% | -1.7% | 1.27% | 5.32% | – | – | 0.61% | 2.53% | -0.99% | 3.92% | 1.1% | 8.54% | 2.58% | 6.92% | 93.8%
8 | Nc1nonc1-c1nc2cnccc2n1C1CCCCC1 | 0.48% | -2.62% | 2.81% | -0.95% | -0.41% | -0.04% | 3.98% | 6.99% | 46.3% | -1.47% | 20.6% | -4.78% | -1.9% | -2.27% | 13.3% | 1.39% | 3.23% | -0.24% | 0.51% | -0.53%
9 | COc1cccc(-n2ncc3c(N/N=C/c4ccncc4)ncnc32)c1 | 5.47% | 5.43% | 15.3% | 2.01% | 13.5% | -0.96% | 10.6% | 28.8% | 69.2% | 13.5% | 57.2% | 2.45% | 12.7% | 9.47% | 46.9% | 0.93% | 10.7% | 41.1% | 84% | 4.93%
10 | CCn1c(-c2nonc2N)nc2c(C#CCN)ncc(OCCCN)c21 | -1.36% | 4.06% | 13.7% | -1.01% | -1.7% | 5.62% | 4.64% | -3.31% | 5.24% | -1.96% | 3.33% | -3.56% | 3.48% | -1.86% | 2.2% | 1.17% | 2.93% | 1.94% | 0.46% | -1.04%
11 | NS(=O)(=O)c1ccc(N/C=C2\C(=O)Nc3ccc4ncsc4c32)cc1 | 8.24% | 5.09% | 26.8% | 1.74% | 11.1% | 6.45% | 54.4% | 43.8% | 75.3% | 50% | 90% | 0.89% | 14.5% | 12.1% | 58.9% | 0.83% | 20.2% | 4.26% | 13.2% | 5.19%
12 | CCn1c(-c2nonc2N)nc2c(C#CC(C)(C)O)ncc(OC[C@@H]3CCCN3)c21 | 0.41% | 0.75% | 2.18% | -1.4% | -2.12% | -2.14% | 0.33% | 31.2% | 81.3% | -1.26% | -2.57% | -1.62% | 4.32% | -1.38% | 1.32% | 0.39% | -1.89% | 1.21% | 3.66% | 0.71%
13 | Cc1cc(-c2ccco2)cc(C)c1/C=C/c1cncc(-c2nn[nH]n2)c1 | 0.9% | -0.35% | 3.09% | 0% | -0.44% | -1.94% | 0.31% | -2.08% | -0.14% | -0.86% | 0.94% | -2.81% | -2.99% | 1.44% | 0.51% | 1.15% | 3.87% | 1.77% | 4.38% | 1.51%
14 | COc1cc(C=NNc2ncnc3c2cnn3Cc2ccccc2)ccc1O | 0.65% | -5.07% | 3.34% | -1.56% | -0.04% | 0.38% | 3.71% | -1.08% | 12.2% | -5.78% | -1.55% | -5.85% | 0.6% | -3.69% | -2.85% | 1.99% | 3.94% | 13.2% | 14.2% | -2.98%
